# Reference: PubChem BioAssay (NCATS)
# Records with an inconclusive call do not appear. Where a call stands in place of a potency, no number is given. Activity calls are given as the source filed them. Unless noted, calls come from the whole dose curve; as a rule, active = well fitted curve in the direction sought with a large enough effect; inconclusive = small, poorly fitted or top-dose-only effect, or another doubt; inactive = no such curve, though single readings can be large; an effect the other way counts as inactive or inconclusive.
# Columns and labels:
# [1] = Cytometric Cell-Based qHTS for Inhibitors of the mTORC1 Signaling Pathway in MEF (Tsc2-/-, p53-/-) Cells (AID 2660);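 note: Tsc2 and p53 null MEFs carrying empty vector with compound for 24 h; percent of cells above a phospho-rpS6 to PI ratio cutoff in each well; series mostly up to about 38 µM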
# How it was run: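 Readout: Alexa-488 phospho-rpS6 (Ser235/236) intensity divided by PI intensity, thresholded against 7.5 nM rapamycin wells and reported as % positive cells. PI cell count served as the viability measure. Compound exposure was 24 hrs at 37 degree Celsius.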
# [2] = High Content Imaging Cell-Based qHTS for Inhibitors of the mTORC1 Signaling Pathway in MEF Cells (AID 2667);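 note: Tsc2-/- p53-/- MEFs stably re-expressing wild-type Tsc2 exposed 24 h; series mostly up to about 38 µM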
# How it was run: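 Immunofluorescence for rpS6 phosphorylation in MEFs of Tsc2-/-, p53-/- background rescued with WT Tsc2. Compound exposure lasted 24 hrs. Inhibition was scored against rapamycin-treated control wells.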
# [3] = Cytometry Cell-Based qHTS for Inhibitors of the mTORC1 Signaling Pathway in MEF cells (AID 2668); note: potency is the fitted concentration of half-maximal effect
# How it was run: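 Read-out: phospho-rpS6 Ser235/236 immunofluorescence normalized to propidium iodide intensity, scored as % active cells against a rapamycin (7.5 nM) threshold. Cells: Tsc2-/-, p53-/- MEFs stably expressing WT Tsc2, compound-treated 24 hrs at 37 degree Celsius.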
# [4] = Validation screen for small molecules that induce DNA re-replication in MCF 10A normal breast cells (AID 463097); note: nearly all actives have a fitted effect of over 60% in size
# How it was run: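 250 MCF 10A cells/well; compound pin-transferred; 48 hr, 37 C, 5% CO2; Hoechst 40 min; imaged 405/500-530 nm. Hits = more high-intensity nuclei.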
# [5] = biological target: Ubiquitin carboxyl-terminal hydrolase 2 (Homo sapiens) (UniProt O75604); experiment: qHTS Validation Assay for Inhibitors of Ubiquitin-specific Protease USP2a Using CHOP2 as the Reporter (AID 463106)
# How it was run: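 10nM USP2 core + cpd, 30min RT; add 25nM Ub-CHOP2/25nM substrate; 60min RT; FI 485/531nm. Buffer Tris pH 8.0, CaCl2, BME, CHAPS. Norm. to NEM = 100% inhibition; time-zero read flags fluorescent artifacts.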
# [6] = biological target: DNA polymerase III PolC-type (Bacillus subtilis (strain 168)) (UniProt P13267); experiment: qHTS Validation Assay for the Inhibitors of DNA Replication in Gram-Positive Bacteria (AID 485295);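 note: reconstituted holoenzyme with PolC plus beta clamp SSB and primase; PicoGreen fluorescence of double-stranded DNA made on primed circular M13 template; series mostly up to about 57 µM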
# How it was run: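 PicoGreen fluorescence (ex 480–485/em 535–540 nm) reports dsDNA synthesized on ssM13Gori template with dNTPs/NTPs. Enzyme: holoenzyme rebuilt from purified PolC, beta subunit, SSB and primase. Compound preincubated before substrate addition; RT throughout.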
# [7] = biological target: Tumor susceptibility gene 101 protein (Homo sapiens) (UniProt Q99816); experiment: qHTS Validation Assay for Iinhibitors of HIV-1 Budding by Blocking the Interaction of PTAP/TSG101 (AID 485342; calls by dose curve)
# How it was run: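 FP read-out: FITC-PTAP peptide, 50 nM final, binding Tsg101 binding domain, 10 uM final; 20 min r.t.; 10 mM HEPES pH 7.5, 0.15 M NaCl, 0.01% Tween 20, 3 mM EDTA, 0.1 mM TCEP.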
# [8] = qHTS Validation Assay to Find Inhibitors of Chronic Active B-Cell Receptor Signaling (AID 485345; active = well fitted curve in the direction sought with a large enough effect in the main read-out, with a control signal flat, not every such curve was filed as active)
# How it was run: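 Read-out: ratio of filter-corrected green (IkappaBalpha fusion) to red (native) luciferase signal in doxycycline-induced TMD8 cells after 4 h at 37C. Titration spanned 46 uM–3 nM; Data were normalised to basal cells and 10 uM MG-132 wells.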
# [9] = High Content Imaging Cell-Based qHTS for Inhibitors of the mTORC1 Signaling Pathway in MEF (Tsc2-/-, p53-/-) Cells (AID 2666);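 note: percent of cells scored positive for phospho-rpS6 Ser235/236 immunostaining by imaging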
# How it was run: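 Cells were plated, dosed with compound after 24 hrs, and incubated another 24 hrs at 37 degree Celsius. Fixed cells were immunostained for phospho-rpS6 Ser235/236 and counterstained, and the normalized signal was scored as % active cells against rapamycin and DMSO controls.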
# DNA polymerase III PolC-type (Bacillus subtilis (strain 168)), sequence (P13267 whole entry, looked up): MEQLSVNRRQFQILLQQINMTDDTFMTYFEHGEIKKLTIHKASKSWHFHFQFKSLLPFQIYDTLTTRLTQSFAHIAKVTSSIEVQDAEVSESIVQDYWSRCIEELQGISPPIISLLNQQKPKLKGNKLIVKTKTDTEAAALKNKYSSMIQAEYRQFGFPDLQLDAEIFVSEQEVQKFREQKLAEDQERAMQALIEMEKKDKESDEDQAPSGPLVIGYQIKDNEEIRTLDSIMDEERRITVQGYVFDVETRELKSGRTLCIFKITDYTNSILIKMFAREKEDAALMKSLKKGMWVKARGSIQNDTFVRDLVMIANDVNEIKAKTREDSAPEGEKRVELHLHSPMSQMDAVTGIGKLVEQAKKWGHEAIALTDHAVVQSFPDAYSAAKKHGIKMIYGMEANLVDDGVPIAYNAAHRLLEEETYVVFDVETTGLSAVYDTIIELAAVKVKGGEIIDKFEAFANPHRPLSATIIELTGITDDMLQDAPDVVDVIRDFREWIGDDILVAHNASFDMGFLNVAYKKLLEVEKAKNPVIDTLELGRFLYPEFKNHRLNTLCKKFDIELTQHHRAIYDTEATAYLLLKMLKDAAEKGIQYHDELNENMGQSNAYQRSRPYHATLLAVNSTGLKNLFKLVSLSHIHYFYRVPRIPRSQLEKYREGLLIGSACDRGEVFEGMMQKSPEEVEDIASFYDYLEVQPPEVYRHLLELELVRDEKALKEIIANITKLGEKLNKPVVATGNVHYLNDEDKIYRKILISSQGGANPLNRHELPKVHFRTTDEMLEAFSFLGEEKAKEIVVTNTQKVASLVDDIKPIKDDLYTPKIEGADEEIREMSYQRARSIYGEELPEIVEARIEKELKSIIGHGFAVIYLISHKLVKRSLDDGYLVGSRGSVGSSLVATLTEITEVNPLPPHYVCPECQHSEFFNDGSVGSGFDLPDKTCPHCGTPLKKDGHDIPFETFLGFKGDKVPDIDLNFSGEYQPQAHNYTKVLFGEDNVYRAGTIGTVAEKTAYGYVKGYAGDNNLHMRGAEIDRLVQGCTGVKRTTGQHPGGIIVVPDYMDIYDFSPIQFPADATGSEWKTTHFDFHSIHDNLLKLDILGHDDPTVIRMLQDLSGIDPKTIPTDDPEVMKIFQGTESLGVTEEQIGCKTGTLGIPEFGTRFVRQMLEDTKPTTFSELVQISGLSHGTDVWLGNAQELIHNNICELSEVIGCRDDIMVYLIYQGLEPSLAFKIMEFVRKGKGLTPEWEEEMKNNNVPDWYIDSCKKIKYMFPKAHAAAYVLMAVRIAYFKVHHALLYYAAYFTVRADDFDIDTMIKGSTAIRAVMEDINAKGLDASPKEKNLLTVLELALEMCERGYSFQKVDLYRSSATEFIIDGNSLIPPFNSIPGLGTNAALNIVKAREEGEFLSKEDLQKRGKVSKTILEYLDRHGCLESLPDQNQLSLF
# Ubiquitin carboxyl-terminal hydrolase 2 (Homo sapiens), sequence (O75604 whole entry, looked up): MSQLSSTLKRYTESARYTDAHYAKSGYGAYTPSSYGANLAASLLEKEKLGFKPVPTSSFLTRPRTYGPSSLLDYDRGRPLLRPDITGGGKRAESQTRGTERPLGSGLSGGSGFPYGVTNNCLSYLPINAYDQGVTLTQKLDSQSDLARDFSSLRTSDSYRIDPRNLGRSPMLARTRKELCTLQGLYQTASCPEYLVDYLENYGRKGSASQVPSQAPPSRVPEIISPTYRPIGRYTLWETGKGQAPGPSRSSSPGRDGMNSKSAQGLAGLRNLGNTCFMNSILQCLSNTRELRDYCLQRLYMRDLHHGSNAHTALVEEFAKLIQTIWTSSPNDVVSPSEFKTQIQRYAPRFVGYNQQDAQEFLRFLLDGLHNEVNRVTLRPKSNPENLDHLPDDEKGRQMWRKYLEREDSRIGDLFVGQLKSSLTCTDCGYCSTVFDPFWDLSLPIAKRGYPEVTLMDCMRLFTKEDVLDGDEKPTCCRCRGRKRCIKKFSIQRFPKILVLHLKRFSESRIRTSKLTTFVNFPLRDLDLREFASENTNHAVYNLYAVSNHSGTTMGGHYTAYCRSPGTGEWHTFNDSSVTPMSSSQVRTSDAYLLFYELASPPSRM
# Tumor susceptibility gene 101 protein (Homo sapiens), sequence (Q99816 whole entry, looked up, the tested form may be a part): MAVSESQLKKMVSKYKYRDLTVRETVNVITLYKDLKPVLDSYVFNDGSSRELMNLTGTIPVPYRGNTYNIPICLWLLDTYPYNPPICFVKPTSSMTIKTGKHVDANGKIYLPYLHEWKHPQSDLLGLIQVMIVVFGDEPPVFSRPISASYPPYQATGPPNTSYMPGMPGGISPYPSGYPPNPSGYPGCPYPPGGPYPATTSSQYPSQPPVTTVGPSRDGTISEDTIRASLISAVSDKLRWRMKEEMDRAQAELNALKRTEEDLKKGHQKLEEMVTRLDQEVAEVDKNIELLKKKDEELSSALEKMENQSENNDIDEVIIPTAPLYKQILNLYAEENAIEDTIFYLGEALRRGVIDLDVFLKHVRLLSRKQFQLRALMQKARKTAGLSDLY
Compound,outcome [1],Potency [2],Potency [3],Potency [4],Potency [5],Potency [6],outcome [7],outcome [8],Potency [9]
Cn1cc(C(F)(F)F)nc1-c1ccc(OCC(O)CNCCOc2ccc(O)c(C(N)=O)c2)cc1 (configuration not stated),inactive,inactive,inactive,inactive,inactive,inactive,inactive,inactive,–
N#C/C(=C\c1ccc(O)c(O)c1)C(=O)NCCc1ccccc1,inactive,–,10.4 µM (active),–,inactive,–,inactive,–,inactive
CCCCCCCCCC(=O)NC(CN1CCOCC1)[C@H](O)c1ccccc1 (some centres not stated),inactive,–,–,–,inactive,–,inactive,inactive,inactive
CC(N)(Cc1ccc(O)c(O)c1)C(=O)O (configuration not stated),inactive,inactive,inactive,inactive,inactive,inactive,inactive,inactive,–
O=C(O)C1=CCCN(CCON=C(c2ccccc2)c2ccccc2)C1,inactive,inactive,inactive,inactive,inactive,inactive,inactive,–,–
O=c1[nH]c(=S)[nH]c(-c2ccccc2)c1Cc1c(O)ccc2ccccc12,inactive,–,inactive,–,inactive,–,inactive,–,inactive
C=CCN1CCc2c(cc(O)c(O)c2Br)[C@@H](c2ccccc2)C1,inactive,–,–,–,inactive,–,–,inactive,inactive
CC[C@@H]1Cc2cc(O)ccc2C2=C1c1ccc(O)cc1C[C@H]2CC,inactive,–,–,–,inactive,inactive,inactive,–,inactive
